In PubChem BioAssay AID1159580 (chemical genetic matrix, 2015):
In all, about 5,500 compounds went through this assay and about 2,000 (36%) were called active. Not shown: some 18% with an inconclusive outcome. Rule as the data show it: active = normalized growth mostly below about 0.91 (no sharp cut-off); inconclusive = no clear call, values can overlap the other calls; inactive = mostly above about 0.92. The list shows a part of the results.

Test: chemical genetic growth profiling, strain panel (AID 1159580);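 also: tested at 20 µM; growth read once vehicle control cultures reached saturation at 30 °C; 1 = growth at the plate median or of vehicle wells; lower values mean less growth of the strain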
Settings: S. cerevisiae deletion strains, growth OD

Measured: normalized growth

NC(=NCCC[C@H](N)C(=O)O)N[N+](=O)[O-]
inactive: locus YAL013W, strain DEP1, stronger effect = lower value 0.99 | locus YAL021C, strain ccr4, stronger effect = lower value 1.02 | locus YAL026C, strain drs2, stronger effect = lower value 1.03 | locus YAL030W, strain snc1, stronger effect = lower value 1.02 | locus YBL061C, strain skt5, stronger effect = lower value 1.02 | locus YBR009C, strain hhf1, stronger effect = lower value 1.02 | locus YBR021W, strain FUR4, stronger effect = lower value 0.992 | locus YBR023C, strain chs3, stronger effect = lower value 1.02 | locus YBR171W, strain sec66, stronger effect = lower value 1.03 | locus YBR229C, strain ROT2, stronger effect = lower value 1 | locus YBR231C, strain swc5, stronger effect = lower value 1.02 | locus YBR279W, strain paf1, stronger effect = lower value 1.02 | locus YCL011C, strain gbp2, stronger effect = lower value 1.03 | locus YCL016C, strain dcc1, stronger effect = lower value 1.02 | locus YCL029C, strain bik1, stronger effect = lower value 0.994 | locus YCL069W, strain vba3, stronger effect = lower value 1.01 | locus YCR088W, strain abp1, stronger effect = lower value 1.03 | locus YDL005C, strain med2, stronger effect = lower value 1.03 | locus YDL035C, strain GPR1, stronger effect = lower value 1 | locus YDL040C, strain nat1, stronger effect = lower value 1.02 | locus YDL074C, strain BRE1, stronger effect = lower value 0.978 | locus YDL101C, strain DUN1, stronger effect = lower value 1 | locus YDL134C, strain PPH21, stronger effect = lower value 1.01 | locus YDL185W, strain tfp1, stronger effect = lower value 1.01 | locus YDL192W, strain arf1, stronger effect = lower value 1.01 | locus YDR001C, strain nth1, stronger effect = lower value 1.01 | locus YDR069C, strain doa4, stronger effect = lower value 1.03 | locus YDR101C, strain arx1, stronger effect = lower value 0.946 | locus YDR137W, strain rgp1, stronger effect = lower value 1.05 | locus YDR150W, strain NUM1, stronger effect = lower value 0.992 | locus YDR159W, strain sac3, stronger effect = lower value 0.991 | locus YDR162C, strain NBP2, stronger effect = lower value 1.02 | locus YDR195W, strain ref2 1.04 | locus YDR297W, strain sur2, stronger effect = lower value 1.02 | locus YDR318W, strain mcm21, stronger effect = lower value 1.01 | locus YDR334W, strain swr1, stronger effect = lower value 1.02 | locus YDR335W, strain msn5, stronger effect = lower value 1.03 | locus YDR388W, stronger effect = lower value 1.02 | locus YDR392W, strain spt3, stronger effect = lower value 1.03 | locus YDR502C, strain sam2, stronger effect = lower value 1.01 | locus YEL003W, strain gim4, stronger effect = lower value 1.02 | locus YEL037C, strain rad23, stronger effect = lower value 1.03 | locus YEL061C, strain CIN8 (second series), stronger effect = lower value 1.01 | locus YEL061C, strain CIN8, stronger effect = lower value 0.983 | locus YER015W, strain faa2, stronger effect = lower value 1.03 | locus YER016W, strain bim1, stronger effect = lower value 1.01 | locus YER110C, stronger effect = lower value 1.01 | locus YER111C, strain swi4, stronger effect = lower value 1.04 | locus YER155C, strain BEM2 (second series), stronger effect = lower value 1.06 | locus YER155C, strain BEM2, stronger effect = lower value 1 | locus YER167W, strain BCK2, stronger effect = lower value 0.998 | locus YFR010W, strain ubp6, stronger effect = lower value 1.03 | locus YGL078C, strain dbp3, stronger effect = lower value 1 | locus YGL086W, strain mad1, stronger effect = lower value 0.982 | locus YGL167C, strain pmr1, stronger effect = lower value 1.02 | locus YGL173C, strain kem1, stronger effect = lower value 1.02 | locus YGL227W, strain vid30, stronger effect = lower value 1.01 | locus YGL240W, strain doc1, stronger effect = lower value 1.04 | locus YGL248W, strain PDE1, stronger effect = lower value 1 | locus YGL253W, strain hxk2, stronger effect = lower value 1.02 | locus YGR078C, strain PAC10, stronger effect = lower value 0.972 | locus YGR135W, strain pre9, stronger effect = lower value 1.06 | locus YGR229C, strain SMI1, stronger effect = lower value 1.01 | locus YGR252W, strain gcn5, stronger effect = lower value 1.07 | locus YHR013C, strain ard1, stronger effect = lower value 1.05 | locus YHR027C, strain rpn1, stronger effect = lower value 1.02 | locus YHR030C, strain SLT2, stronger effect = lower value 0.994 | locus YHR079C, strain IRE1 (second series), stronger effect = lower value 1.01 | locus YHR094C, strain hxt1, stronger effect = lower value 1.01 | locus YHR129C, strain ARP1, stronger effect = lower value 1.01 | locus YHR142W, strain chs7, stronger effect = lower value 1.05 | locus YHR200W, strain rpn10, stronger effect = lower value 0.996 | locus YIL066C, strain RNR3, stronger effect = lower value 1.01 | locus YIL073C, strain SPO22, stronger effect = lower value 1.05 | locus YIL125W, strain kgd1, stronger effect = lower value 0.999 | locus YIR030C, strain dcg1, stronger effect = lower value 1.01 | locus YJL092W, strain hpr5, stronger effect = lower value 1.02 | locus YJL095W, strain BCK1 (second series), stronger effect = lower value 1.03 | locus YJL095W, strain BCK1, stronger effect = lower value 1 | locus YJL115W, strain asf1, stronger effect = lower value 1.04 | locus YJL129C, strain trk1, stronger effect = lower value 1.05 | locus YJL134W, strain LCB3, stronger effect = lower value 1 | locus YJL154C, strain vps35, stronger effect = lower value 1.02 | locus YJL164C, strain tpk1, stronger effect = lower value 1.02 | locus YJL166W, strain qcr8, stronger effect = lower value 1.03 | locus YJL168C, strain set2, stronger effect = lower value 0.999
